Among all 5,500 compounds or so, about 2,000 (36%) were called active. Roughly 18% stayed inconclusive and do not appear here. Cut-off read from the data, not from the text of the source: active = normalized growth mostly below about 0.91 (no sharp cut-off); inconclusive = no clear call, values can overlap the other calls; inactive = mostly above about 0.92. The list shows a part of the results.
Assay: chemical genetic growth profiling, strain panel (AID 1159580);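 note: tested at 20 µM; growth read once vehicle control cultures reached saturation at 30 °C; 1 = growth at the plate median or of vehicle wells; lower values mean less growth of the strain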
Conditions: growth OD

Measured: normalized growth

Clc1ccc(C(OCCN2CCCCC2)c2ccccc2)cc1 (centres undefined)
inactive: S. cerevisiae deletion strains, locus YJR043C, strain POL32, active compounds read low 1.02 | S. cerevisiae deletion strains, locus YJR075W, strain HOC1, active compounds read low 0.948 | S. cerevisiae deletion strains, locus YKL009W, strain mrt4, active compounds read low 0.996 | S. cerevisiae deletion strains, locus YKL068W, active compounds read low 1 | S. cerevisiae deletion strains, locus YKL085W, strain MDH1 (second series), active compounds read low 0.997 | S. cerevisiae deletion strains, locus YKL085W, strain MDH1, active compounds read low 0.997 | S. cerevisiae deletion strains, locus YKL160W, strain elf1, active compounds read low 1.02 | S. cerevisiae deletion strains, locus YKL190W, strain CNB1, active compounds read low 1.01 | S. cerevisiae deletion strains, locus YKR001C, strain vps1, active compounds read low 0.994 | S. cerevisiae deletion strains, locus YKR026C, strain gcn3, active compounds read low 1.02 | S. cerevisiae deletion strains, locus YKR091W, strain srl3, active compounds read low 1.02 | S. cerevisiae deletion strains, locus YLL001W, strain dnm1, active compounds read low 1.02 | S. cerevisiae deletion strains, locus YLL026W, active compounds read low 1.02 | S. cerevisiae deletion strains, locus YLL041C, strain sdh2, active compounds read low 1.01 | S. cerevisiae deletion strains, locus YLR027C, strain aat2, active compounds read low 1.02 | S. cerevisiae deletion strains, locus YLR039C, strain RIC1, active compounds read low 1.26 | S. cerevisiae deletion strains, locus YLR058C, strain SHM2, active compounds read low 1 | S. cerevisiae deletion strains, locus YLR102C, strain apc9, active compounds read low 0.999 | S. cerevisiae deletion strains, locus YLR221C, strain rsa3, active compounds read low 1.01 | S. cerevisiae deletion strains, locus YLR258W, strain gsy2, active compounds read low 1.02 | S. cerevisiae deletion strains, locus YLR262C, strain YPT6 (second series), active compounds read low 1.07 | S. cerevisiae deletion strains, locus YLR262C, strain YPT6, active compounds read low 1.27 | S. cerevisiae deletion strains, locus YLR268W, strain sec22, active compounds read low 0.96 | S. cerevisiae deletion strains, locus YLR320W, strain mms22, active compounds read low 1.01 | S. cerevisiae deletion strains, locus YLR330W, strain CHS5, active compounds read low 1.01 | S. cerevisiae deletion strains, locus YLR342W, strain FKS1 (second series), active compounds read low 0.907 | S. cerevisiae deletion strains, locus YLR342W, strain FKS1, active compounds read low 1.04 | S. cerevisiae deletion strains, locus YLR357W, strain rsc2, active compounds read low 1.02 | S. cerevisiae deletion strains, locus YLR370C, strain arc18, active compounds read low 1 | S. cerevisiae deletion strains, locus YLR371W, strain rom2, active compounds read low 1.01 | S. cerevisiae deletion strains, locus YLR384C, strain iki3, active compounds read low 1.01 | S. cerevisiae deletion strains, locus YLR418C, strain cdc73, active compounds read low 0.852 | S. cerevisiae deletion strains, locus YML016C, strain PPZ1, active compounds read low 0.999 | S. cerevisiae deletion strains, locus YML032C, strain rad52, active compounds read low 0.979 | S. cerevisiae deletion strains, locus YML120C, strain ndi1, active compounds read low 1.01 | S. cerevisiae deletion strains, locus YML124C, strain tub3, active compounds read low 1.01 | S. cerevisiae deletion strains, locus YMR058W, strain fet3, active compounds read low 1.02 | S. cerevisiae deletion strains, locus YMR078C, strain ctf18, active compounds read low 1 | S. cerevisiae deletion strains, locus YMR125W, strain sto1, active compounds read low 1.03 | S. cerevisiae deletion strains, locus YMR129W, active compounds read low 1.03 | S. cerevisiae deletion strains, locus YMR205C, strain PFK2, active compounds read low 1.01 | S. cerevisiae deletion strains, locus YMR223W, strain ubp8, active compounds read low 0.987 | S. cerevisiae deletion strains, locus YMR231W, strain pep5, active compounds read low 1.02 | S. cerevisiae deletion strains, locus YMR263W, strain SAP30, active compounds read low 0.977 | S. cerevisiae deletion strains, locus YMR307W, strain GAS1, active compounds read low 1.12 | S. cerevisiae deletion strains, locus YNL067W, strain RPL9B, active compounds read low 0.98 | S. cerevisiae deletion strains, locus YNL071W, strain lat1, active compounds read low 1.02 | S. cerevisiae deletion strains, locus YNL128W, strain TEP1, active compounds read low 0.955 | S. cerevisiae deletion strains, locus YNL153C, strain GIM3, active compounds read low 0.971 | S. cerevisiae deletion strains, locus YNL209W, strain ssb2, active compounds read low 1.03 | S. cerevisiae deletion strains, locus YNL233W, strain BNI4, active compounds read low 0.986 | S. cerevisiae deletion strains, locus YNL248C, strain rpa49, active compounds read low 1.03 | S. cerevisiae deletion strains, locus YNL250W, strain rad50, active compounds read low 0.991 | S. cerevisiae deletion strains, locus YNL271C, strain bni1, active compounds read low 0.997 | S. cerevisiae deletion strains, locus YNL298W, strain CLA4, active compounds read low 1 | S. cerevisiae deletion strains, locus YNL307C, strain MCK1, active compounds read low 0.992 | S. cerevisiae deletion strains, locus YNL322C, strain KRE1 (second series), active compounds read low 1.03 | S. cerevisiae deletion strains, locus YNL322C, strain KRE1, active compounds read low 1.01 | S. cerevisiae deletion strains, locus YNR049C, strain mso1, active compounds read low 0.999 | S. cerevisiae deletion strains, locus YNR052C, strain pop2, active compounds read low 0.965 | S. cerevisiae deletion strains, locus YOL006C, strain TOP1, active compounds read low 0.592 | S. cerevisiae deletion strains, locus YOL012C, strain htz1 0.731 | S. cerevisiae deletion strains, locus YOL147C, strain pex11, active compounds read low 0.997 | S. cerevisiae deletion strains, locus YOR001W, strain rrp6, active compounds read low 1.02 | S. cerevisiae deletion strains, locus YOR061W, strain CKA2, active compounds read low 1 | S. cerevisiae deletion strains, locus YOR069W, strain VPS5, active compounds read low 0.997 | S. cerevisiae deletion strains, locus YOR070C, strain gyp1, active compounds read low 1.03 | S. cerevisiae deletion strains, locus YOR080W, strain dia2, active compounds read low 1.02 | S. cerevisiae deletion strains, locus YOR083W, strain WHI5, active compounds read low 1.02 | S. cerevisiae deletion strains, locus YOR106W, strain vam3, active compounds read low 1.01 | S. cerevisiae deletion strains, locus YOR136W, strain idh2, active compounds read low 1 | S. cerevisiae deletion strains, locus YOR144C, strain elg1, active compounds read low 1 | S. cerevisiae deletion strains, locus YOR184W, strain ser1, active compounds read low 1.04 | S. cerevisiae deletion strains, locus YOR265W, strain rbl2, active compounds read low 1.01 | S. cerevisiae deletion strains, locus YOR270C, strain vph1, active compounds read low 0.797 | S. cerevisiae deletion strains, locus YOR290C, strain snf2, active compounds read low 1.01 | S. cerevisiae deletion strains, locus YOR316C, strain cot1, active compounds read low 1 | S. cerevisiae deletion strains, locus YPL051W, strain arl3, active compounds read low 1.01 | S. cerevisiae deletion strains, locus YPL055C, strain LGE1, active compounds read low 0.958 | S. cerevisiae deletion strains, locus YPL078C, strain atp4, active compounds read low 1.02 | S. cerevisiae deletion strains, locus YPL106C, strain sse1, active compounds read low 1.02 | S. cerevisiae deletion strains, locus YPL240C, strain hsp82, active compounds read low 1.01 | S. cerevisiae deletion strains, locus YPL241C, strain CIN2, active compounds read low 1 | S. cerevisiae deletion strains, locus YPR119W, strain clb2, active compounds read low 1 | S. cerevisiae deletion strains, locus YPR141C, strain kar3, active compounds read low 0.993 | S. cerevisiae deletion strains, locus YPR163C, strain tif3, active compounds read low 0.981 | S. cerevisiae deletion strains, locus YPR167C, strain met16, active compounds read low 1 | S. cerevisiae deletion strains, strain wtn01, active compounds read low 0.974 | S. cerevisiae strains, strain wild type, active compounds read low 0.988
